Screens as filed in PubChem.
sEH act: activators of human soluble epoxide hydrolase; P34913; purified human sEH enzymatic activity, activator screen; activation, % at 2 µM; 91,000 compounds, 0.04% hits; in the data active = activation above about 37%
Target sequence (P34913 whole entry, looked up): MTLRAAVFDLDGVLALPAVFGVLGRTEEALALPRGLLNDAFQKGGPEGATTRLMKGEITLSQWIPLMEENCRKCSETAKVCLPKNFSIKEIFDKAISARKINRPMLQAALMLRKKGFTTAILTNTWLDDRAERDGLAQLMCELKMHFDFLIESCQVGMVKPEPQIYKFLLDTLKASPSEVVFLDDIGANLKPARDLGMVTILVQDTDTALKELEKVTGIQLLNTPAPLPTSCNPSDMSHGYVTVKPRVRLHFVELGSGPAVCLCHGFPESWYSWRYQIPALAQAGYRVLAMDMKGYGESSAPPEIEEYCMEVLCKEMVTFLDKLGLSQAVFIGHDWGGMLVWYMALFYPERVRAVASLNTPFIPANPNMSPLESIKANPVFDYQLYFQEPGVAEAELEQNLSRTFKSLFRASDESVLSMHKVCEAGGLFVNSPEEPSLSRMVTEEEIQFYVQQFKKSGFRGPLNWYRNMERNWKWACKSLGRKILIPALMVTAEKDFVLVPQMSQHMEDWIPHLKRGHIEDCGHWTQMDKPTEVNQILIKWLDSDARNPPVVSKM
CYP2C9 activ: increases human cytochrome P450 2C9 activity; activation factor at 5 µM; recombinant CYP2C9, luciferin-H conversion, luminescence; active compounds read high; factor 1 = untreated enzyme, 0 = blocked; 96,000 compounds, 1.4% hits; P11712; AID 1024;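 active = activation factor of 2 or more for CYP2C9 at a 5 µM dose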;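 note: 0 = sulfaphenazole-blocked wells and 1 = vehicle-only wells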
CYP2C19 inhib: human CYP2C19 inhibition; CYP2C19 Supersomes, luciferin-H EGE luminescence, 30 min; inhibition, % at 5 µM; 96,000 compounds, 21% hits;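 active = CYP2C19 inhibition above a set limit at 5 µM in the primary screen, cut at about 50% in these data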;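 note: plate controls were negative control wells for no effect and 2.5 mM tranylcypromine positive control for full effect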
CYP2C9 inh: blocks human cytochrome P450 2C9. P11712. CYP2C9 Supersomes, luciferin-H conversion, luminescence. inhibition, % at 5 µM. 96,000 compounds, 20% hits;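 active = blocking of liver enzyme CYP2C9 beyond about 50% at 5 µM, limit read from the data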
CYP2C19 act: activators of human cytochrome P450 2C19. AID 1025. 96,000 tested, under 10 active. activation factor at 5 µM. recombinant CYP2C19, luciferin-H EGE luminescence; active compounds read high; 0 = fully inhibited enzyme, 1 = untreated enzyme. P33261;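 active = activation factor of at least 2 at 5 µM in the primary screen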;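 note: 0 = wells with 2.5 mM tranylcypromine and 1 = vehicle-only wells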
sEH inh: soluble epoxide hydrolase (human) inhibition. recombinant human sEH enzymatic activity assay. AID 707. 91,000 compounds, 0.34% hits. P34913. inhibition, % at 2 µM; in the data active = inhibition above about 80%
Active calls of the source: *; . = not tested or not shown. Shown are actives, neighbours in structure and some others; about 27% of the full set was active somewhere.

SMILES	sEH act	CYP2C9 activ	CYP2C19 inhib	CYP2C9 inh	CYP2C19 act	sEH inh
O=C(CNS(=O)(=O)c1ccc(Br)s1)N1CCN(c2ncccn2)CC1	-4.5	0.4	42.0	61.4*	0.6	9.8
c1cncc(-c2nc(-c3cccs3)cs2)c1	13.8	0.7	70.4*	27.3	0.3	-14.3
O=C(CNC1CCCCCC1)Nc1ccccc1N1CCCCC1	6.4	0.8	56.6*	23.5	0.4	-4.6
COc1ccccc1OCCC(=O)OCC(=O)Nc1ncc(Cl)cc1Cl	8.9	1.4	87.2*	-35.2	0.1	-9.5
CCCNC(=S)Nc1ccc(Nc2ccccc2)cc1	-9.1	0.6	25.6	38.7	0.7	8.8
O=C(Nc1ccc(N2CCCCC2)cc1)c1ccc(F)cc1	-12.6	1.2	-2.1	-16.1	1	15.8
CCn1c2ccccc2c2nnc(SCC(=O)c3ccccc3)nc21	0.3	1	35.5	-3.6	0.6	4.8
CC(C)(C)Nc1ncnc2c1cnn2-c1ccccc1	.	0.4	35.7	63.0*	0.6	.
COc1ccc(Cc2nnc(NC(=O)c3c(-c4ccccc4)noc3C)s2)cc1OC	.	0.5	8.7	53.7*	0.9	.
COc1cccc(C(C#N)N2N=C(C)CC2(C)C)c1O (configuration not stated)	4.6	0.9	.	6.5	.	-4.9
CCOCCCNC(=O)c1cc2c(-c3ccc(Cl)cc3)nn(C)c2s1	11.3	0.5	61.3*	48.8	0.4	-12.7
COc1ccc(-c2nc(CN3CCC(C(=O)N4CCc5ccccc54)CC3)c(C)o2)cc1OC	.	0.7	13.4	30.1	0.9	.
CCn1c(SCc2ccc(C(=O)OC)o2)nnc1-c1c[nH]c2ccccc12	.	0.2	98.4*	82.7*	0	.
COc1ccc(-c2nc(-c3cccc(C)c3)[nH]c(=O)c2C#N)cc1	8.9	0.5	-12.1	52.0*	1.1	-8.1
Cc1c(Cl)cccc1NC(=O)CCC(=O)NNC(=O)c1ccccc1Cl	-1.9	1	19.2	4.0	0.8	3.0
COc1ccccc1NC(=O)Cc1noc(CN(C)Cc2cccs2)n1	-3.4	0.7	78.5*	33.8	0.2	1.3
O=C(c1cncc(Br)c1)N1CCc2ccccc2C1	9.3	0.6	85.6*	41.4	0.1	-11.4
Cc1ccc(CNC(=O)CCNC(=O)Cn2ccc3ccccc3c2=O)o1	.	0.9	-0.8	5.1	1	.
O=C(NCc1ccccc1)NC1CCCCC1	-57.8	1	22.5	-4.8	0.8	57.6
CC12CCC(C(=O)Nc3cc(Cl)ccc3Cl)(C/C1=N\O)C2(C)C (configuration not stated)	-0.3	3.1*	25.5	-205.8	0.7	0.8
CCOc1ccc(Cl)cc1S(=O)(=O)n1nnc2ccccc21	-3.9	2*	98.3*	-104.1	0	3.2
COCCCNC(=O)Cn1nc(-c2ccc(C)cc2)ccc1=O	4.4	0.8	-0.2	17.9	1	-4.7
O=C(CCCCn1c(=O)[nH]c2ccccc2c1=O)N1CCN(c2cccc(C(F)(F)F)c2)CC1	5.1	0.5	62.4*	48.9	0.4	-7.6
Cc1ccc(N(CC(=O)NCc2ccccc2Cl)S(=O)(=O)c2cccs2)cc1	-17.9	0.3	64.1*	65.0*	0.4	16.3
CCOC(=O)C1=C(CS(=O)(=O)c2ccc(F)c(C)c2)NC(=O)NC1c1ccc(O)c(O)c1 (configuration not stated)	.	0.9	68.9*	8.5	0.3	.
SMILES	sEH act	CYP2C9 activ	CYP2C19 inhib	CYP2C9 inh	CYP2C19 act	sEH inh
O=C(NCC1CCCO1)c1ccc2c(=O)n(Cc3ccco3)c(SCC(=O)N3CCCC3)nc2c1 (configuration not stated)	3.7	0.5	2.3	49.3	1	-3.1
c1ccc(-n2nnnc2-n2cnc3ccccc32)cc1	7.7	0.6	82.2*	43.8	0.2	-6.3
C=CCn1c(=O)c2ccccc2n2c(SCc3cc(=O)n4ccsc4n3)nnc12	-8.0	1	-9.0	-3.8	1.1	11.6
O=C(OCC(F)(F)F)c1cccc(COc2ccc3ccccc3c2)c1	-6.1	0.4	52.1*	55.7*	0.5	7.2
O=C(CSc1ncccn1)NCc1ccccc1	26.4	1.1	35.7	-14.0	0.6	-28.9
COc1ccc2c(=O)c3c(=O)n(Cc4ccco4)c(C(C)C)nc3oc2c1	-0.7	.	.	.	.	2.3
COc1ccc(N=C2SC(CC(=O)Nc3ccccc3)C(=O)N2CC2CCCO2)cc1 (configuration not stated)	4.3	0.3	46.9	73.4*	0.5	-7.4
c1ccc(-n2c(SCC3CCCCO3)nnc2-c2cccs2)cc1 (configuration not stated)	0.2	0.8	11.9	21.0	0.9	-1.3
CC(C)(C)CC(=O)Nc1ccc(Nc2ccccc2)cc1	-33.1	0.6	13.4	39.0	0.9	32.9
CNC(=O)CSCc1cnn(-c2ccccc2)c1-n1cccc1	-6.1	0.5	75.8*	45.2	0.2	4.9
COc1cc(C)c(N)cc1C(C)C	2.8	0.4	88.4*	56.8*	0.1	-3.3
CCCN1C(=O)/C(=C/c2ccc(C)s2)NC1=S	-10.4	.	.	.	.	12.6
CCCCCC(=O)N/N=C(\C)c1ccc(Cl)cc1	-34.2	0.7	48.2	31.6	0.5	34.5
Cc1nc2cc(C(F)(F)F)ccc2n1C1CCN(CC(=O)N2CCOCC2)CC1	-3.6	1	0.2	-0.5	1	2.4
O=C(CCC(=O)NC1CCN(Cc2ccccc2)CC1)NCc1ccco1	.	1.1	4.0	-9.1	1	.
CCOC(=O)C1CCN(c2c(N3CCN(c4ccccc4OC)CC3)c(=O)c2=O)CC1	.	0.9	-2.8	6.6	1	.
O=C(c1ccc(-c2ccccc2)cc1)N1CCN(c2ncccn2)CC1	-5.8	0.4	43.8	64.4*	0.6	4.0
Cc1onc(-c2ccccc2Cl)c1C(=O)Nc1sc2c(c1C(N)=O)CCC(C)C2 (configuration not stated)	-2.1	.	.	.	.	4.5
O=C(Cn1c(O)c(/C=C2\C=Nc3ccc(Br)cc32)sc1=O)N1CCCC1	-10.5	0.1	69.5*	90.7*	0.3	11.2
CCc1cccc2c(C#N)cn(CC(=O)NCCOC)c12	0.0	1	32.6	0.7	0.7	0.7
Cc1ccccc1NC(=O)CSc1nc(Nc2ccccc2)nc(N2CCOCC2)n1	6.4	0.4	49.0	62.1*	0.5	-3.7
C=CCOCC(O)CS(=O)(=O)Cc1ccc(Cl)cc1 (configuration not stated)	35.7	0.8	73.7*	16.8	0.3	-40.6
